D2 ag-1 = agonists of human D2 dopamine receptor (beta-arrestin). P14416. DiscoveRx PathHunter D2 beta-arrestin, luminescence, 90 min; 100% = 57 uM dopamine signal. AID 624465. hit rate 0.084% among 360,000. activation, % (no concentration beside the values); in the data active = activation above about 40%; inconclusive = between about 15% and that limit
Target sequence (P14416 whole entry, looked up): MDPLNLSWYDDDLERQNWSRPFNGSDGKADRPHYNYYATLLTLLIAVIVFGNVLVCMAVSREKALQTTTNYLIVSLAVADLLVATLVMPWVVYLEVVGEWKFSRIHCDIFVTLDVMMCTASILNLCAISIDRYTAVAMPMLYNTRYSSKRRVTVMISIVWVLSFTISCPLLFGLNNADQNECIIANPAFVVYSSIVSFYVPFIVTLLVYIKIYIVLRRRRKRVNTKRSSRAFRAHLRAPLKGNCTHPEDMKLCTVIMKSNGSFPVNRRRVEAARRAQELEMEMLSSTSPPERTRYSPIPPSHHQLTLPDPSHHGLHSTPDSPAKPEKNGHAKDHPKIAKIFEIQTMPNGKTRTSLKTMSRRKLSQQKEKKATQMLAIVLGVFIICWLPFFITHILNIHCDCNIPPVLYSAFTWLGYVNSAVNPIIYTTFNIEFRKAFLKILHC
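Agonist mode: compounds alone added to overnight-plated D2 PathHunter cells for 90 min at 37 C, with 57 uM final dopamine (EC100) defining full response. Beta-arrestin recruitment detected by chemiluminescent reagent, read after 1 h at ambient temperature.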
D2 PAM-1 = D2 dopamine receptor (human) potentiation | P14416 | HEK293 T-REx D2, calcium flux, EC20 dopamine potentiation | potentiation, % at 10 µM | hit rate 0.34% among 340,000;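 active = potentiation over 3 SD above the plate norm, cut at about 30% in these data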; also: 0% is about no effect
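Potentiation of an EC20 dopamine calcium response is measured in a force-coupled, tetracycline-inducible Hek293 Trex D2 line. Compound-only kinetic reads over 180 s flag agonists before dopamine addition.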
D2 antagonist = D2 dopamine receptor (human) antagonism. P14416. HEK293 TREx D2 cells, calcium flux, dopamine EC80. inhibition, % at 10 µM. hit rate 2% among 340,000. AID 485344; in the data active = inhibition above about 30%; inactive = below that, where a call was filed; also: 0% is about no effect
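Cells plated overnight at 30 C with tetracycline; no-wash calcium dye, 30–90 min RT; 10 s baseline; compound pinned; 180 s read; EC80 dopamine added; another 180 s read.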
D2 PAM-2 = potentiates the human D2 dopamine receptor allosterically. P14416. DiscoveRx D2 beta-arrestin cells, luminescence, 90 min; 100% = 57 uM dopamine signal. potentiation, % (no concentration beside the values). hit rate 0.23% among 360,000. AID 624464; in the data active = potentiation above about 50%; inconclusive = mostly about 30% to 49%
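PathHunter beta-arrestin assay in DiscoveRx D2 cells. Compounds were added with an EC20 of dopamine (50 nM final) for 90 min at 37 deg C. Luminescence was read 1 h after detection reagent, with 57 uM dopamine as the EC100 control.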
D2 ag-2 = activates the human D2 dopamine receptor; HEK293 T-REx D2 cells, calcium flux agonist mode; hit rate 0.53% among 340,000; P14416; activation, % at 2 µM; AID 485358;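 active = activation over 3 SD above normal in the single-dose calcium agonist read, cut at about 30% in these data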; also: 0% is about no effect
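In this primary screen, compounds producing a positive calcium signal within 180 s of addition to tetracycline-induced, force-coupled HEK293 Trex D2 cells are flagged; cells are dye-loaded with a no-wash calcium kit beforehand.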
The depositor's hits bear a star; ? = inconclusive; . = no result shown; ! = not confirmed by another sample. Only some compounds are listed: those with a hit (about 2.4% of all), similar ones and a draw of the others.

SMILES	D2 ag-1	D2 PAM-1	D2 antagonist	D2 PAM-2	D2 ag-2
Cc1ccc(N(Cc2ccccc2)C(=O)c2ccc(F)c(S(=O)(=O)N3CCOCC3)c2)cc1	-7	-4	59*	-12	0
NNc1nc(-c2ccccc2Cl)nc2sc3c(c12)CCCC3	?	13	-7	53*	0
Cc1ccc(-n2ncc3c(NC4CCCCCC4)ncnc32)cc1	.	-1	.	.	0
CC(=O)NC(CC(=O)OCC(=O)N1c2ccccc2NC(=O)C1(C)C)c1ccccc1 (centres undefined)	-1	-16	52*	-33	0
CC(=O)Nc1ccc(OC(=O)c2ccc(Cl)cc2)cc1	1	-2	33*	-14	0
COc1ccc(CN2CCN(C(=O)c3ccco3)CC2)c(OC)c1OC	46*	.	.	60*	.
CC(=O)Nc1ccc(C(=O)COC(=O)c2c(C)noc2C)c(F)c1	1	-4	-37	-24	-1
Cc1ccc(C)c(NC(=O)CC2NCCNC2=O)c1 (centres undefined)	.	-6	.	.	-1
O=C(CSc1ccc(-c2ccccc2)nn1)Nc1ccc2c(c1)OCCO2	-1	0	32*	-5	1
Cc1ccc(-c2ccc(CCC(=O)O)n2NC(N)=S)cc1	0	4	-8	-20	2
CCOC(=O)c1c(C=O)c2sc(C)cc2n1C	-1	8	43*	-6	0
CCCCN1CCCc2cc(CN(CCCN3CCOCC3)C(=O)Nc3ccc(CC)cc3)ccc21	.	-16	.	.	0
Cc1ccc2c(n1)sc1c(=O)n(-c3cccc(C(F)(F)F)c3)nnc12	.	.	.	.	-2
O=c1cc(CN2CCCCCC2)nc2sccn12	-1	22	-4	-4	0
Cc1ccc(C(=O)O/N=C/c2c(N3CCOCC3)n(C)c3ccccc23)cc1	?	-8	-7	85*	0
COc1ccc(NC(=O)N2CCN(S(C)(=O)=O)CC2)cc1	-1	12	34*	-4	2
Cc1ccc(CN(C(=O)c2ccc(F)cc2)c2ccccn2)o1	.	-10	.	.	1
Cc1nc(-n2nc(C)c(CCC(C)C)c2C)sc1C(=O)Nc1ccc(Cl)cc1	.	14	.	.	-2
CCC(CC)C(=O)Nc1ccc(OCc2cc(=O)n3c4c(sc3n2)CCCC4)cc1	.	7	.	.	-1
Cc1cc(NC(=O)Nc2ccc(F)cc2)no1	-4	40*	-3	1	0
CCCCCCn1c(=O)c(Cc2ccccc2)c(O)c2ccccc21	-7	4	-5	-5	0
CCCn1cnc2c(=O)oc3ccccc3c21	-5	5	39*	-9	0
CCOC(=O)/C=C/C(=O)Nc1ccc(S(=O)(=O)N2CCCCCC2)cc1	-3	13	31*	-5	0
COCCn1nnnc1C(c1cc2cccc(C)c2[nH]c1=O)N1CCN(c2ccccc2F)CC1 (centres undefined)	-1	-11	34*	-38	12
Cc1oc(-c2cccs2)nc1CN1CCC(c2ccccc2)CC1	-4	-17	83*	-33	1
SMILES	D2 ag-1	D2 PAM-1	D2 antagonist	D2 PAM-2	D2 ag-2
CCOc1ccc(NC(=O)c2c(NCc3sccc3C)sc3c2CCCCC3)cc1	.	-1	.	.	0
O=C(Nc1ccc(F)c(Cl)c1)C1CCCN(c2cnccn2)C1 (centres undefined)	1	32*!	8	-30	0
Cc1ccccc1NC(=O)CSc1cn(CC(=O)N2CCCCCC2)c2ccccc12	.	-1	.	.	-1
CC(=O)c1cccc(NC(=S)N2CCN(c3ccccn3)CC2)c1	-1	-6	18	-9	40*
CCN1C(=O)c2ccccc2S(=O)c2ccc(C(=O)NCc3ccccc3OC)cc21 (centres undefined)	.	-15	.	.	0
COc1cccc(-c2cc(=O)c3cc(NC(C)=O)ccc3[nH]2)c1	-1	0	34*	-19	1
Cc1ccc(Cc2nc3ccccc3nc2SCC(=O)N2CCCCC2C)cc1 (centres undefined)	.	3	.	.	0
COc1cc(/C=C2\SC(=N)N(c3ccc(F)cc3)C2=O)ccc1O	1	-23	56*	-20	2
COc1ccc(-c2cc(C)no2)cc1S(=O)(=O)Nc1c(C)cc(C)cc1C	.	11	.	.	0
O=S(=O)(c1ccc(Cl)cc1)c1nc(-c2cccs2)oc1N1CCCCC1	.	1	.	.	-1
C=CCc1ccc(OCCCNC2CCCC2)c(OC)c1	1	.	.	-5	.
COc1ccccc1C(C)NCC(=O)NCC(=O)Nc1ccc(F)c(F)c1F (centres undefined)	0	-11	-1	-19	0
Nc1cc(=O)[nH]c(SCC(=O)Nc2cc(Cl)cc(Cl)c2)n1	-2	-17	30*	-37	-1
Cc1[nH]c2ccc(C(=O)NCCCN(C)C3CCCCC3)cc2c1C	-5	-27	34*	-40	0
CCC(NC(=O)Nc1cc(OC)ccc1OC)c1c(-n2cccc2)sc2c1CCN(CC)C2 (centres undefined)	.	.	.	.	0
Cc1cc(OCC(=O)Nc2sc3c(c2C#N)CC(C)(C)NC3(C)C)c(C(C)C)cc1Cl	3	7	34*	-2	0
Cc1cc(=O)[nH]c(SCC(=O)NCC2CCCO2)n1 (centres undefined)	-5	-10	34*	-2	0
COc1ccc(-c2noc(N3CCC(C(=O)N4CCN(c5cccc(OC)c5)CC4)CC3)n2)cc1	.	-4	.	.	0
S=c1[nH]nc(Cc2c[nH]c3ccccc23)o1	1	1	41*	15	1
CCCN1CCC(=O)N([C@H](COc2ccccc2)Cc2ccccc2)CC1	-1	-4	39*	-19	1
Cc1csc(NS(=O)(=O)c2cccc([N+](=O)[O-])c2)n1	2	-22	34*	-9	1
CCc1ccc(CNc2nc3nc(C)c(Cc4ccccc4)c(=O)n3[nH]2)cc1	.	-9	.	.	1
COc1ccc(CCNC(=O)Cc2c(C)c3cc4c(C(C)(C)C)coc4c(C)c3oc2=O)cc1OC	.	6	.	.	0
CCCN1CCN(c2nc(-c3cccs3)nc3ccccc23)CC1	-2	-15	37*	-43	-1
O=C(NCCS(=O)(=O)N1CCCCCC1)c1ccc(F)cc1	-5	0	8	-3	1
COC(=O)c1ccccc1NC(=O)c1cnn2c(C(F)F)cc(C3CC3)nc12	-1	33*	-27	15	-2
O=C(COc1ccc([N+](=O)[O-])cc1)N1CCC(c2nc3ccccc3s2)CC1	.	-5	.	.	0

Screens: PubChem, National Center for Advancing Translational Sciences (NCATS)
